IL-1B inflam inh – blocks inflammasome-driven IL-1 beta release | THP-1 LPS/ATP IL-1B secretion, AlphaLISA, 16 h; stronger effect = lower value | activity change, % at 57.5 µM | 360,000 tested, 4.7% active | AID 743279; in the data active means activity change below about -50%; inconclusive means mostly about -30% to -49%
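THP-1 cells pretreated 1 hr with compounds (up to 57.5 uM final), then stimulated with LPS (250 ng/mL final) plus ATP (1.25 mM final); secreted IL-1B measured by AlphaLISA after 16 hr, decreased signal indicating inhibition.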
HT1080 IDH1KD tx – toxicity to HT-1080 IDH1 knockdown cells (counter line). 360,000 tested, 2% active. HT-1080 IDH1 knockdown viability, ATP luminescence, 48 h. Potency, µM (highest dose often 46.1 µM), for the others: at the highest dose activity, negative = toxicity, actives largely listed as cytotoxic;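 further: potency means the concentration at half of the fitted maximal effect; 0% = DMSO wells and -100% = cell-free medium wells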
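Knockdown cells (IDH1KD HT-1080) received compounds 2 h after plating at 750 cells/well and were kept 48 h at 37 °C in 5% FBS RPMI. A CellTiter-Glo luminescence read gave % activity for curve fitting.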
DT40 TDP1 CPT – growth inhibition of DT40 Tdp1-/-;hTDP1 cells with camptothecin (screen for TDP1 inhibitors); chicken DT40 Tdp1-/-;hTDP1 cells + 20 nM CPT, ATP luminescence, 48 h; Potency, µM (highest dose often 46.2 µM), for the others: top-dose activity change, negative = growth inhibition, most hits filed as inhibitors; 420,000 tested, 12% active; AID 686979; further: potency means the concentration at half of the fitted maximal effect; nearly all actives have a fitted effect of over 55% in size
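Chicken DT40 Tdp1-/- cells complemented with human TDP1, 400 cells/well, exposed to compounds plus 20 nM camptothecin for at least 48 h at 37 C; viability read as ATP content by CellTiter-Glo luminescence.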
ALOX12 inh – inhibitors of human 12S-lipoxygenase ALOX12; purified 12hLO, xylenol orange hydroperoxide absorbance; P18054; Potency, µM (series often up to 108 µM), for the others: at the top dose activity change, negative = inhibition, actives largely listed as inhibitors; 580,000 tested, 1.1% active; AID 1671190; further: potency means the concentration at half of the fitted maximal effect
Target sequence (P18054 whole entry, looked up): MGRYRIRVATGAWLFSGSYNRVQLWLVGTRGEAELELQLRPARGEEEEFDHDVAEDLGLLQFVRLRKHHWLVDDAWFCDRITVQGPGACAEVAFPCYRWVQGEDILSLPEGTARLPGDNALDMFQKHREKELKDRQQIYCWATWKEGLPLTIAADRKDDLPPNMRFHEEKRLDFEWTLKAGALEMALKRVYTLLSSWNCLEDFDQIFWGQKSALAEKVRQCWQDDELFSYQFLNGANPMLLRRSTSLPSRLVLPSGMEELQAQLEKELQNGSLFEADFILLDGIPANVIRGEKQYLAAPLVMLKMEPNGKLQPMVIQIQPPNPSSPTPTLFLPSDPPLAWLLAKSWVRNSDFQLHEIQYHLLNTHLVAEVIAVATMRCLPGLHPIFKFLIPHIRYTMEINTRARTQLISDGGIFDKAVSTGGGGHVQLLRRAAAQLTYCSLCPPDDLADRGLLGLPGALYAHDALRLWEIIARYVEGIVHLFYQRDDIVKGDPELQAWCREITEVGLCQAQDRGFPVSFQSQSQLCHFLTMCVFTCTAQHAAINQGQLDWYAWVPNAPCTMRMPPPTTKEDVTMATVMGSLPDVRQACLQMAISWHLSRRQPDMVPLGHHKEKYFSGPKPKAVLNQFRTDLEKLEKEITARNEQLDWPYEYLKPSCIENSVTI
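Hydroperoxide product was detected by ferrous iron/xylenol orange as the 573 to 405 nm absorbance ratio. Arachidonic acid at 40 uM (final) was turned over for 30 min at room temperature by 150 nM human 12hLO, pH 7.0 Hepes buffer, after 15 min compound preincubation.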
HT1080-NT tox – kills 2HG-producing HT-1080-NT fibrosarcoma cells; HT-1080-NT fibrosarcoma viability, CellTiter-Glo ATP luminescence, 48 h; Potency, µM (doses to about 46.1 µM), without a hit: at the top dose activity, negative = less viability, hits mostly cytotoxic; 360,000 tested, 1.6% active; AID 686970;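 further: NT is the 2HG producing partner of a matched IDH1 knockdown line; potency means the concentration at half of the fitted maximal effect; 0% = DMSO-treated cells and -100% = media-only wells without cells; nearly all actives have a fitted effect of over 55% in size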
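750 cells/well, RPMI + 5% FBS; 2 h settle, compound pin-transfer, 48 h at 37 degrees C. CellTiter-Glo 10 min RT, luminescence. Normalized to DMSO and media-only wells.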
TDP1 cell noCPT – qHTS for Inhibitors of human tyrosyl-DNA phosphodiesterase 1 (TDP1): qHTS in cells in absence of CPT; Potency, µM (top dose mostly 46.2 µM), for inactives: top-dose activity change, negative = growth inhibition, hits mostly inhibitors; DT40 Tdp1-/- hTDP1 cells, no CPT, ATP luminescence, 48 h; 420,000 tested, 15% active; AID 686978, 2013; further: potency means the concentration at half of the fitted maximal effect; nearly all actives have a fitted effect of over 55% in size
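Chicken DT40 Tdp1-/- cells stably complemented with human TDP1 were seeded at 400 cells/well with DMSO in place of 20 nM camptothecin. After compound pinning, cells grew at least 48 hr at 37 °C; viability read by CellTiter-Glo luminescence.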
Active calls of the source: *; [ ] = another dose, or the depositor's remark. The sample as a whole holds a higher share of hits than the screen did. Unless noted, the call rests on the fitted dose curve; in most records, active means well fitted curve in the direction sought with a large enough effect; inconclusive means small, poorly fitted or top-dose-only effect, or another doubt; inactive means no such curve, though single readings can be large; an effect the other way counts as inactive or inconclusive. Unless noted, on the % scale 0 is the no-effect control and ±100 the full control effect.

CCOc1ccc(-c2nnc3ccc(SCC(=O)N4CCCCC4)nn23)cc1 was read as IL-1B inflam inh -1, HT1080 IDH1KD tx 5%, DT40 TDP1 CPT -7%, ALOX12 inh -26%, HT1080-NT tox 2% and TDP1 cell noCPT -26%.
Screening Cc1ncoc1C(=O)N1CCCCCNC(=O)[C@@H]2CCC[C@@H]21 returned ALOX12 inh 28%.
Screening CCNC(=O)NC(=O)COC(=O)c1cc(-c2ccc(C)o2)nc2ccccc12 returned ALOX12 inh 3.2µM*.
`Cc1cccc(CNc2ccc(S(=O)(=O)N3CCCCC3)cc2)c1` gave IL-1B inflam inh -23, HT1080 IDH1KD tx 1%, DT40 TDP1 CPT 21µM*, ALOX12 inh 20%, HT1080-NT tox -5% and TDP1 cell noCPT inconclusive.
Cc1ccc(Sc2ncccc2C(=O)NCC(c2ccc(F)cc2)N2CCOCC2)c(C)c1 (stereo unspecified) was read as IL-1B inflam inh -5, HT1080 IDH1KD tx -14%, DT40 TDP1 CPT 15µM*, ALOX12 inh -1%, HT1080-NT tox 0% and TDP1 cell noCPT inconclusive.
Screening CCNC(=O)CC12CC3CC(C1)CC(CC(=O)NCC)(C3)C2 returned ALOX12 inh -41%.
For CCCc1nc2sc3ccccc3c(=O)c2c(=O)n1Cc1ccc(OC)cc1 the results were IL-1B inflam inh 40, HT1080 IDH1KD tx -6%, DT40 TDP1 CPT 13µM*, ALOX12 inh 0%, HT1080-NT tox -17% and TDP1 cell noCPT 21µM*.
O=C(O)CCN1C(=O)/C(=C/c2cn(-c3ccccc3)nc2-c2cccs2)SC1=S was read as IL-1B inflam inh 16, HT1080 IDH1KD tx -16%, DT40 TDP1 CPT 4.6µM*, ALOX12 inh inconclusive, HT1080-NT tox -7% and TDP1 cell noCPT inconclusive.
For O=C(C1CCCC1)N1CCc2onc(-c3ccc(C(F)(F)F)cc3)c2C1 the results were ALOX12 inh 36%.
`COCCNC(=O)CSc1c2c(nc3cc(Cl)ccc13)CCCC2` gave DT40 TDP1 CPT inconclusive, ALOX12 inh 5% and TDP1 cell noCPT inconclusive.
Screening O=C1CC(c2ccco2)CC(O)=C1C=Nc1ccccc1-c1ccccc1 (stereo unspecified) returned IL-1B inflam inh -29, HT1080 IDH1KD tx -16%, DT40 TDP1 CPT 18µM*, ALOX12 inh -7%, HT1080-NT tox -22% and TDP1 cell noCPT inconclusive.
`C[C@H]1CN([C@@H](C)CO)S(=O)(=O)c2ccc(Br)cc2O[C@H]1CN(C)C(=O)Cc1ccncc1` gave IL-1B inflam inh -1, HT1080 IDH1KD tx 21%, DT40 TDP1 CPT 4%, ALOX12 inh 22%, HT1080-NT tox 17% and TDP1 cell noCPT 28%.
Screening CCCN1C(=O)C(O)(CC(=O)c2ccc(OC)c(OC)c2)c2ccccc21 (stereo unspecified) returned DT40 TDP1 CPT inconclusive, ALOX12 inh -2% and TDP1 cell noCPT 16µM*.
`CCN(CC)CCN(C(=O)CN1C(=O)CCC1=O)c1nc2cc3c(cc2s1)OCO3` gave IL-1B inflam inh -16, HT1080 IDH1KD tx 7%, DT40 TDP1 CPT -16%, ALOX12 inh -32%, HT1080-NT tox 4% and TDP1 cell noCPT -17%.
Screening CCCCOC(=O)c1cccc(NC(=O)/C=C/c2ccccc2Cl)c1 returned DT40 TDP1 CPT inconclusive, ALOX12 inh -15% and TDP1 cell noCPT 21µM*.
`c1ccc(-c2nnc3ccc(NC4CCCCC4)nn23)nc1` gave ALOX12 inh 50%[176 µM].
For CC(C)c1ccc(C(=O)N2CCOCC2c2cc(C(=O)Nc3ccccc3)no2)cc1 (stereo unspecified) the results were IL-1B inflam inh -15, HT1080 IDH1KD tx -4%, DT40 TDP1 CPT inconclusive, ALOX12 inh 0%, HT1080-NT tox 8% and TDP1 cell noCPT inconclusive.
CC(=O)c1cccc(NC(=O)Cc2c(C)c3c(O)cc(C)cc3oc2=O)c1 was read as ALOX12 inh -25%.
`CCCOc1ccc(C(C)=O)cc1CSCCC#N` gave IL-1B inflam inh -1, HT1080 IDH1KD tx -1%, DT40 TDP1 CPT inconclusive, ALOX12 inh 1%, HT1080-NT tox 2% and TDP1 cell noCPT inconclusive.
For C/C(=N\NC(=O)c1cc2ccccc2cc1O)c1ccccn1 the results were IL-1B inflam inh 70, HT1080 IDH1KD tx inconclusive, DT40 TDP1 CPT 1.2µM*, ALOX12 inh 1%, HT1080-NT tox inconclusive and TDP1 cell noCPT 1.3µM*.
Screening O=C(COc1ccc(Cl)cc1)Nc1ccc(N2CCN(C(=O)c3ccco3)CC2)cc1 returned IL-1B inflam inh inconclusive, HT1080 IDH1KD tx -11%, DT40 TDP1 CPT 10µM*, ALOX12 inh 1%[57.4 µM], HT1080-NT tox inconclusive and TDP1 cell noCPT 13µM*.
CCN(c1ccccc1)S(=O)(=O)c1ccc(Oc2ccccc2C(C)=O)nc1 was read as IL-1B inflam inh 28, HT1080 IDH1KD tx 5%, DT40 TDP1 CPT -22%, ALOX12 inh -17%, HT1080-NT tox 0% and TDP1 cell noCPT inconclusive.
CCc1noc(-c2nc(-c3ccc(F)c(F)c3)no2)n1 was read as ALOX12 inh -7%.
`CCCOc1ccc(F)cc1-c1cc(C(=O)NCc2cc(OC)cc(OC)c2)[nH]n1` gave IL-1B inflam inh -21, HT1080 IDH1KD tx -26%, DT40 TDP1 CPT 18µM*, ALOX12 inh 1%, HT1080-NT tox -23% and TDP1 cell noCPT inconclusive.
Screening CC(C)(C)c1ccc(NC(=O)COc2ncnc3ccccc23)cc1 returned ALOX12 inh -8%.
Cc1cc2c(c(=O)n1Cc1ccco1)C(Cc1ccccc1)C(C#N)=C(N)O2 (stereo unspecified) was read as ALOX12 inh 11%.
`O=C(Nc1ccc(Cl)c(S(=O)(=O)N2CCCCC2)c1)c1cnccn1` gave IL-1B inflam inh 0, HT1080 IDH1KD tx -14%, DT40 TDP1 CPT -21%, ALOX12 inh inconclusive, HT1080-NT tox 0% and TDP1 cell noCPT -15%.
